LRH-1 inv ag: suppresses constitutive activity of human LRH-1. AID 602396. 0.13% of 360,000 active. O00482. HEK293T StAR-luciferase reporter, LRH-1 transfected, 24 h. inhibition, % at 3.6 µM;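 active means inhibition above the mean inhibition of all tested compounds plus 3 SD, cut at about 73% in these data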;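 further: 0% = DMSO wells and 100% = reporter-only cells lacking LRH-1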
NR2F2 inh: blocks human COUP-TFII nuclear receptor; HEK293T NGFI-A luciferase reporter, luminescence; inhibition, % at 8.6 µM; 0.7% of 370,000 active;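 active means inhibition above a per-plate cutoff, mean inhibition of test wells between control levels plus 3 SD, cut at about 38% in these data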;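 further: cells cotransfected with COUP-TFII expression vector driving the NGFI-A reporter; 0% = median of COUP-TF2 test wells and 100% = reporter-only cells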
Target sequence (P24468 whole entry, looked up): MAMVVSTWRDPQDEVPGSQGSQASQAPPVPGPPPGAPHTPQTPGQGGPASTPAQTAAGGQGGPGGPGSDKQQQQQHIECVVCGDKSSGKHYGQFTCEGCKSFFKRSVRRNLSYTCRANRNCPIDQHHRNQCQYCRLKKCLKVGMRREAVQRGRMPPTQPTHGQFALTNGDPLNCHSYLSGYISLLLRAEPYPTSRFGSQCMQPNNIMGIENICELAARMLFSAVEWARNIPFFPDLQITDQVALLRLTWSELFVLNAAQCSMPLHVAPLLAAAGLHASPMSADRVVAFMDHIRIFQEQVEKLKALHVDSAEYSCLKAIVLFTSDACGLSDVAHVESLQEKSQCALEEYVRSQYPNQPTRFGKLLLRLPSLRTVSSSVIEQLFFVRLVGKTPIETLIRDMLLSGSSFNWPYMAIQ
NCOA2 inhibitor: inhibits human steroid receptor coactivator 2 | HEK293 GAL4-SRC2 luciferase reporter, luminescence | inhibition, % at 9 µM | 0.17% of 370,000 active | AID 651957;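 active means inhibition above the mean inhibition of all tested compounds plus 3 SD, set per campaign, cut at about 52% in these data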;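 further: 0% = DMSO treated cells and 100% = cells given Gossypol at 36 µM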
SRC1 inh: human NCOA1 inhibition | inhibition, % at 3.6 µM | AID 588354 | 0.12% of 360,000 active | Q15788 | HEK293 GAL4-SRC1 luciferase reporter, luminescence;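 active means inhibition above the campaign mean plus 3 SD, with each screening campaign given its own cutoff, cut at about 60% in these data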;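 further: 0% = DMSO treated cells and 100% = gossypol at 36 µM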
SRC3 inh: human NCOA3 inhibition; HEK293 GAL4-SRC3 luciferase reporter, luminescence; inhibition, % at 3.6 µM; Q9Y6Q9; 0.17% of 360,000 active;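 active means inhibition above a per-campaign cutoff, the mean of all compounds plus 3 SD, cut at about 60% in these data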;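 further: 0% = DMSO-treated cells and 100% = gossypol-treated cells at 36 µM; higher means less SRC3-driven luciferase light from the GAL4 reporter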
VP16 Luc counter: counter-screen for COUP-TFII antagonists: inhibitors of VP16; shares compounds with NR2F2 inh; HEK293 Gal4-VP16 luciferase reporter, luminescence; inhibition, % at 8.5 µM; 25% of 2,500 active; in the data active means inhibition above about 13%
NR2F2 inh conf: COUP-TFII (NR2F2) inhibition, confirmation assay. shares compounds with NR2F2 inh. HEK293 NGFI-A luciferase reporter, luminescence. inhibition, % at 8.5 µM. 45% of 2,500 active. AID 687008;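 active means mean inhibition over three repeats above a set limit taken from the earlier primary screen, cut at about 38% in these data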;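 further: 100% = cells given the luciferase reporter alone without the COUP-TF2 vector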
Numbers without * were called inactive; nt = not tested or not shown. The list is not random: actives were taken first. Their share in the collection is about 0.81%.

SMILES | LRH-1 inv ag | NR2F2 inh | NCOA2 inhibitor | SRC1 inh | SRC3 inh | VP16 Luc counter | NR2F2 inh conf
CC(C)CNS(=O)(=O)c1ccc(CCC(=O)N2CCN(Cc3ccc4c(c3)OCO4)CC2)cc1 | 24 | 45* | -5 | 5 | 4 | -5 | 16
COc1cc(OC)cc(-c2cc3nc(C)c(CCC(=O)O)c(C)n3n2)c1 | 53 | 89* | 78* | 53 | 55 | 89* | 97*
c1ccc(Cn2ccc3ccc(-c4ccc5ccn(Cc6ccc7ccccc7c6)c5c4)cc32)cc1 | nt | 13 | -20 | nt | nt | nt | nt
COc1ccc(OC)c(CCNC(=O)C(C)n2nc(C)c3c(C)n(-c4ccc(C)cc4)nc3c2=O)c1 (centres undefined) | 54 | 73* | 20 | 6 | 32 | 18* | 73*
C[C@@H]1CN(c2ccc(N3CCNC[C@@H]3C)cc2C#N)CCN1Cc1ccccc1 | nt | 13 | -15 | nt | nt | nt | nt
Cc1ccc(C(=O)C[n+]2cc(-c3ccc(C)cc3)n3c2CCCCC3)cc1 | 74* | 46* | 17 | 22 | 54 | 9 | 37
CCn1cc(C(=O)N2CCN(c3ccc(F)cc3)CC2)c(=O)c2ccc(C)nc21 | nt | 10 | -18 | nt | nt | nt | nt
Cc1ccc(NC(=O)c2cc(C)n(-c3ccccc3)c2C)cc1 | 68 | 70* | 56* | 65* | 66* | 60* | 84*
CN(C)[C@@H]1CCN(c2ccc3c(c2)O[C@@H]2CCN(C2)S3(=O)=O)C1 | nt | -7 | 4 | nt | nt | nt | nt
O=C(NCc1ccc(C(F)(F)F)cc1)O[C@H]1CC[C@@]23CCCN2C(=O)CCC[C@H]3C1 | nt | -4 | nt | nt | nt | nt | nt
Nc1[nH]c(C(=O)c2ccccc2)c(-c2ccc(Cl)cc2Cl)c1C(=O)c1cccs1 | nt | 7 | nt | nt | nt | nt | nt
CCN(CC(=O)Nc1c(F)cccc1F)C(=O)CSCC(=O)Nc1cc(C)on1 | -9 | 12 | 24 | 1 | 15 | nt | nt
COC(=O)[C@@H]1C[C@@]2(c3ccccc3)c3ccccc3N(S(=O)(=O)c3ccccc3)[C@H]2N1C(=O)CNC/C=C(\C)CCC=C(C)C | nt | 23 | 1 | nt | nt | nt | nt
O=C(CSc1nnc(-c2ccc(Cl)cc2)n1Cc1ccco1)Nc1cccc2ccccc12 | nt | -4 | -17 | nt | nt | nt | nt
O=C(COc1ccc(Cl)cc1)Nc1ccc(N2CCN(C(=O)c3ccco3)CC2)cc1 | 11 | 52* | 5 | 12 | 24 | -1 | 35
CCN(CC)S(=O)(=O)c1ccc(N2CCN(c3ccccc3OC)CC2)c(N)c1 | 16 | 48* | 18 | 5 | 12 | 6 | 22
O=C(NNC1=Nc2ccccc2SC1)c1ccccc1F | -22 | 38* | 9 | -29 | 8 | -39 | 9
CCOc1ccc(-n2c(SCC(=O)NN=Cc3ccc(C(=O)O)cc3)nnc2-c2cccnc2)cc1 | nt | -7 | -9 | nt | nt | nt | nt
CCCCc1ccc2nc(NC(=O)c3ccco3)sc2c1 | nt | -28 | nt | nt | nt | nt | nt
O=C(COc1ccccc1[N+](=O)[O-])N1CCC(Cc2ccccc2)CC1 | 8 | 14 | -19 | -2 | 6 | nt | nt
NC(=O)c1sc2nc3c(c(-c4cccs4)c2c1N)CCCCC3 | 14 | 43* | 46 | 69* | 67* | 14* | 32
C=CC[n+]1c(-c2ccc(C)cc2)csc1Nc1ccc(NC(C)=O)cc1 | 38 | 52* | 84* | 26 | 37 | 83* | 81*
COc1ccc(C2C(C(=O)Nc3cc(Cl)ccc3F)CCC(=O)N2c2ccc(OC)cc2)cc1 (centres undefined) | nt | 3 | 2 | nt | nt | nt | nt
Nc1cc(S(=O)(=O)c2ccc(N3CCCCC3)c(N)c2)ccc1N1CCCCC1 | 1 | 43* | 1 | 0 | 2 | 5 | 22
COc1ccc(CNC(=O)Nc2ccc3c(c2)c(=O)n(C)n3Cc2cccc(C(F)(F)F)c2)cc1 | 2 | 21 | -44 | -1 | -19 | nt | nt
SMILES | LRH-1 inv ag | NR2F2 inh | NCOA2 inhibitor | SRC1 inh | SRC3 inh | VP16 Luc counter | NR2F2 inh conf
Cc1oc(-c2cc(F)ccc2F)nc1CN1CCC(C(=O)N2CCOCC2)CC1 | -4 | 0 | 6 | 0 | 5 | nt | nt
COc1ccc(CCNC(=O)c2ccc(Cl)c(S(=O)(=O)N3CCCC3)c2)cc1 | 10 | 41* | -29 | 0 | 13 | -4 | 20
COc1ccc(C(C(=O)NC2CCCCC2)N(C(=O)CCl)c2ccc(OC)cc2)cc1 (centres undefined) | 2 | nt | nt | -14 | 41 | nt | nt
CC(C)(C)OC(=O)NCCCCCNC(=O)c1nc[nH]c1C(=O)NCCCCCNC(=O)OC(C)(C)C | 34 | 55* | 34 | 32 | 52 | 2 | 33
COc1ccccc1CNc1nc(Nc2cccc(-c3cnco3)c2)c2sccc2n1 | 6 | 48* | -5 | 10 | -9 | 1 | 21
C[C@H]1CCCN1c1ccc2c(c1)O[C@@H]1CCN(C1)S2(=O)=O | nt | -25 | -20 | nt | nt | nt | nt
CCCN(CCC)C1=CC(=[N+]2CCCC2)CC(C)(C)C1 | 72 | 53* | 39 | 61* | 55 | 11 | 43*
Cc1sc2ncnc(NCC(C)(C)N3CCOCC3)c2c1C | 29 | 43* | 18 | 3 | 10 | 4 | 44*
CCN(Cc1cn(CC2CCCCC2)nn1)S(=O)(=O)c1ccccc1Br | nt | -11 | 2 | nt | nt | nt | nt
Cc1ccc2c(c1)C1CS(=O)(=O)N(CCc3ccccc3)CN1C2 (centres undefined) | nt | -7 | 0 | nt | nt | nt | nt
O=C1/C(=C\c2ccccc2)CCC/C1=C/c1ccccc1 | 1 | 2 | -31 | 4 | 1 | nt | nt
c1ccc(CC2CCN(c3ncnc4sccc34)CC2)cc1 | 32 | 55* | 2 | 28 | 10 | -10 | 53*
CC(=O)c1c(C)[nH]c(C(=O)OCC(=O)Nc2ccc(Cl)cc2[N+](=O)[O-])c1C | 44 | 63* | 32 | 20 | 36 | 5 | 60*
COc1ccc(NC(=O)CN(Cc2ccccc2)Cc2ccccc2)cc1S(N)(=O)=O | -3 | 5 | -5 | 12 | 1 | nt | nt
CC(C)[C@@H]1CC[C@@H](C)C[C@H]1OC(=O)C[n+]1cc(-c2ccc(Cl)cc2)n2c1CCCCC2 | 23 | 24 | 9 | 11 | 37 | nt | nt
CCn1cc(C(=O)NC2CCCc3c2cnn3-c2cccc(C)c2C)cn1 (centres undefined) | -1 | 64* | 13 | -26 | -111 | -4 | 50*
O=C(CCCN1C(=O)/C(=C/c2ccccc2Cl)SC1=S)NNC(=O)c1ccccc1 | 37 | 64* | 81* | 37 | 40 | 28* | 38*
Cc1nn(Cc2ccc(C(=O)NC(C)(C)C)o2)c(C)c1Br | 10 | 48* | 37 | 17 | 3 | 1 | 34
COc1ccc(NC(=O)c2ccc(CN3CCc4ccccc4C3)cc2)cc1OC | 4 | -3 | -34 | 2 | -3 | nt | nt
CCOc1ccccc1/C=N/NC(=O)c1c(C)nc2ccc(Br)cn12 | 8 | 5 | -1 | 6 | -17 | nt | nt

Assay outcomes (PubChem BioAssay)
